The text below walks through data of PubChem BioAssay AID1259312 (Keith Lab, Institute of Cancer Science, University of …, 2017).

Each structure is given as a SMILES string. “And” between values parts separate entries of the source, which are not always exact repeats. Equal values may be shown once. Out of some 4,500 compounds screened, about 200 (4.4%) were called active.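 How the source made its calls: active means cell survival measured by absorbance rises more than 2.5-fold over infected cells without compound; inactive means the rest.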 The entries come from a sample that favours actives as a whole. Some compounds were tested as several samples or in several runs, with calls that do not always agree.

A short description of the experiment: survival after telomere uncapping, modulators, primary screen, cell-based (AID 1259312).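 Further: virus expresses mutant telomerase RNA that uncaps telomeres and kills cells; compound added 2 days after infection so exposure lasts 3 days.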 The settings on record: HCT116 + Ad-hTR-mut, MTT, 5 d; at 10 µM, stronger effect = higher value.
For `NC[C@@H]1O[C@H](O[C@H]2[C@@H](O)[C@H](O[C@@H]3[C@@H](O)[C@H](N)C[C@H](N)[C@H]3O[C@H]3O[C@H](CN)[C@@H](O)[C@H](O)[C@H]3N)O[C@@H]2CO)[C@H](N)[C@@H](O)[C@@H]1O`, the fold change is -1.27 (inactive).
Consider `O=[N+]([O-])c1ccc(Nc2ccc(O)cc2)c([N+](=O)[O-])c1`, for which the fold change was -1.07 (inactive).
The figure for `CN1CC=C2[C@H](C1)[C@@H](c1ccccc1F)C(C#N)=C(N)C2(C#N)C#N` is 1.08 (inactive).
As for `Cc1ccc(C)n1-c1ccc(NC2CCCC2)c([N+](=O)[O-])c1`, the fold change is -1.34 (inactive).
The figure for `c1ccc2nc3c(nc2c1)[nH]c1ccccc13` is -1.56 (inactive); for `COc1cc(CSC(=N)N)c([N+](=O)[O-])cc1OC` it is -1.68 (inactive); for `CC(=NCCCN1CCOCC1)c1c(C(F)(F)F)[nH]n(-c2nc3ccccc3s2)c1=O` it is “inactive”.
As for `Cc1nnc(SCC(=O)Nc2sc3c(c2C#N)CCC3)s1`, the fold change is -1.54 (inactive).
On to `O=C(O)c1ccn[nH]1`, for which the fold change is 3.42 (active).
As for `N[C@@H](CSCC(=O)O)C(=O)O`, the figure is 2.87 (active); as for `O=[N+]([O-])c1ccc(N2CCN(S(=O)(=O)c3cc(Cl)ccc3Cl)CC2)cc1`, 5.36 (active).
For the molecule `NCCCNc1ccc([N+](=O)[O-])cc1Cl`, the fold change is 1.09 (inactive).
In the case of `[O-][n+]1onc(N=Nc2no[n+]([O-])c2-c2ccccc2)c1-c1ccccc1`, the fold change was 2.99 (active).
With `O=[N+]([O-])c1ccc2nc(CSc3nc4ccc(Br)cc4[nH]3)[nH]c2c1`, the fold change was 3.33 (active).
The figure for `O=[N+]([O-])c1ccc(NCCc2cccs2)nc1` is 2.58 (active); for `c1ccc(-c2csc(N3CCN(C(c4ccccc4)c4ccccc4)CC3)n2)cc1` it is 1.15 (inactive).
As for `O=C(C1=C(O)C(=O)N(CCN2CCOCC2)C1c1ccco1)c1ccco1` (stereo not given), the figure is -1.73 (inactive).
`CCCCOc1ccc(C2C(C#N)=C(N)Nc3oc(OC)nc32)cc1CCC` (stereo not given): the fold change is -1.87 (inactive).
As for `CCSc1ccc(Sc2ccc(SCC)s2)s1`, the figure is -1.05 (inactive); as for `CN(CCCN1c2ccccc2CCc2ccccc21)c1nc(-c2ccc(F)cc2)cs1`, -1.32 (inactive); as for `Clc1[nH]nc2ccccc12`, 1.09 (inactive).
`COC(=O)Cn1c(=O)c2ccccc2n(CC(=O)OC)c1=O`: the fold change is -1.31 (inactive).
The figure for `O=C1/C(=C/c2c(N3CCOCC3)nc3ccccn3c2=O)SC(=S)N1CC1CCCO1` (stereo not given) is -1.1 (inactive); for `Clc1cccc(Cl)c1-c1noc(CSc2nc3ccccc3s2)n1` it is -1.38 (inactive); for `O=S(=O)(NCc1ccc2c(c1)OCO2)c1ccc2ccccc2c1` it is -1.07 (inactive).
Take `C=CCn1c(COc2ccccc2)n[nH]c1=S`: the fold change is 1.52 (inactive).
`Cc1ccc(C2C3=C(CC(C)(C)CC3=O)OC3=C2C(=O)CC(C)(C)C3)s1`: the fold change was -5.64 (inactive).
Consider `O=c1cc(-c2ccc(O)cc2)oc2c(O)c(O)ccc12`, for which the fold change is 1.16 (inactive).
Regarding `CSc1nc(SCC(=O)c2ccc3c(c2)OCO3)nc(N)c1C#N`, the fold change is 1.54 (inactive).
The figure for `N=C(N)SCc1csc(N)n1` is 1.98 (inactive).
The figure for `NCC12CC3CC(CC(C3)C1)C2` is -1.38 (inactive).
With `CCCN1CC2=C(OC(N)=C(C#N)C2c2ccc(SC)cc2)/C(=C/c2ccc(SC)cc2)C1` (stereo not given), the fold change is 5.06 (active).
The figure for `COc1ccc2[nH]c(=O)c(=O)[nH]c2c1` is 1.16 (inactive); for `CCN(C(=O)Cc1cccs1)C1CCCCC1` it is -1.09 (inactive).
Take `CCOC(=O)C1CCN(C(=O)C(=O)N2CCC(C(=O)OCC)CC2)CC1`: the fold change was -1.3 (inactive).
As for `O=C1C2C3CC(C(Br)C3Br)C2C(=O)N1c1ccc(Br)cc1` (stereo not given), the figure is 1.06 (inactive); as for `O=C1CC(c2ccccc2)CC2=C1C(c1ccc(OC(F)(F)F)cc1)Nc1ccccc1N2` (stereo not given), -1.06 (inactive).
As for `CC(=O)N/C(=N/c1nc(C)cc(C)n1)Nc1ccc(F)cc1F`, the fold change result is “inactive”.
As for `O=C(O)c1[nH]c(=O)[nH]c(=O)c1[N+](=O)[O-]`, the figure is 1.2 (inactive); as for `Oc1c(Br)cc(Br)cc1C=Nc1ccc(F)cc1`, “inactive”.
As for `OCC1OC(OC2OC(CO)C(O)C(O)C2O)C(O)C(O)C1O` (stereo not given), the figure is -1.63 (inactive); as for `CCOC(=O)c1c(C)nn2cc(-n3cc([N+](=O)[O-])cn3)cnc12`, 5.25 (active).
In the case of `CN(C)c1ccc(/C=C2/SC(=S)NC2=O)cc1`, the fold change was 2.2 (inactive).
`Cc1ccc(C)n1-c1sc2c(c1C(=O)O)CCCC2`: the fold change is -1.1 (inactive).
For the molecule `Nc1ncnc2nc(SCCOc3ccccc3F)[nH]c12`, the fold change was -1.17 (inactive).
The figure for `O=S(=O)(NC1CCCCCC1)c1ccc(F)cc1` is -1.23 (inactive).
Turning to `CCNCCNc1ccc([N+](=O)[O-])cc1Cl`, the fold change is 1.86 (inactive).
As for `O=[N+]([O-])c1ccc(Cl)cc1N1CCN(CCO)CC1`, the figure is 2.17 (inactive).
For the molecule `Cn1c(SCc2nc3ccc([N+](=O)[O-])cc3[nH]2)nc2ccccc21`, the fold change is -1.29 (inactive).
The figure for `CC(=O)N1c2ccccc2C2(C)C(C1(C)C)C2(Cl)Cl` (stereo not given) is 4.16 (active).
The figure for `COc1ccc(S(=O)(=O)N(CCO)C2CCCCC2)cc1` is 1.31 (inactive); for `O=S(=O)(NCC1CCCO1)c1ccccc1` (stereo not given) it is -1.72 (inactive).
The figure for `O=c1oc(-c2cccs2)nc2cc([N+](=O)[O-])ccc12` is 1.07 (inactive); for `COc1ccc2c(c1)-c1c(ssc1=S)C(C)(C)N2` it is 3.31 (active).
Take `C=CCN(CC=C)C(=O)C1c2ccccc2Oc2ccccc21`: the fold change is -1.36 (inactive).
As for `COc1cc(OC)cc([C@@H]2[C@@H](C(C)(C)C)C(C#N)(C#N)[C@H]3C=Cc4ccccc4N23)c1`, the fold change was 1.39 (inactive).
As for `O=C(CC(C(=O)O)n1ccnc1)c1ccc(C2CCCCC2)cc1` (stereo not given), the figure is 2.74 (active); as for `O=[N+]([O-])c1ccc(Cl)cc1N1CCOCC1`, 1.51 (inactive).
In the case of `O=[N+]([O-])c1ccc(N2CCOCC2)c(S(=O)(=O)N2CCOCC2)c1`, the fold change is -1.09 (inactive).
The figure for `CCn1c(=O)n(CC)c2cc(S(=O)(=O)NC3CCCCC3)ccc21` is 1.22 (inactive); for `O=C1CCCN1c1ccc([N+](=O)[O-])cc1` it is 4.37 (active); for `Cc1cc(C)c(C#N)c(SCc2cc(=O)[nH][nH]2)n1` it is 3.11 (active).
Turning to `Cn1cnnc1-c1ccc(N)cc1`, the fold change was -1.13 (inactive).
As for `O=[N+]([O-])c1ccc(N2CCCC2)cc1Sc1cccc2cccnc12`, the figure is 1.11 (inactive); as for `Oc1c(Br)cc(Br)cc1C=Nc1ccc(Br)cc1`, “inactive”; as for `CCc1sc(/C=C(/C#N)C(=O)OC)cc1[N+](=O)[O-]`, -2.59 (inactive).
As for `O=S1(=O)CCC(SCc2nnc(-c3ccccc3)o2)C1` (stereo not given), the fold change was -1.78 (inactive).
As for `O=c1oc(-c2cccc(F)c2)nc2ccc(Br)cc12`, the figure is -1.47 (inactive); as for `O=C(NC1(C(=O)O)CCc2ccccc2C1)OCC1c2ccccc2-c2ccccc21` (stereo not given), -1.79 (inactive).
The figure for `CC(=O)OC1CCC2(C)C(=CCC3C2CC[C@]2(C)C(C(C)=O)CCC32)C1` (stereo not given in full) is 1.32 (inactive); for `CC12CC3CC(C)(C1)CC(CC(=O)NCC14CC5CC(CC(C5)C1)C4)(C3)C2` it is 3.05 (active); for `CC1(C)CC(NC(=O)C(=O)NC2CC(C)(C)NC(C)(C)C2)CC(C)(C)N1` it is 4.26 (active).
Take `COCCNS(=O)(=O)c1ccccc1`: the fold change is -1.41 (inactive).
As to `CN1C(=O)COc2ccc(S(=O)(=O)N3CCOCC3)cc21`, the fold change is -1.01 (inactive).
In the case of `N#Cc1cnn2cc(-c3[nH]ncc3[N+](=O)[O-])cnc12`, the fold change was 3.75 (active).
The figure for `NCCNc1ccc([N+](=O)[O-])cc1[N+](=O)[O-]` is 1.82 (inactive).
Consider `O=[N+]([O-])c1ccc(Cl)cc1NCCO`, for which the fold change was 2.39 (inactive).
As to `O=C(COc1ccc(Cl)cc1Cl)NCC1CCCO1` (stereo not given), the fold change is -1.41 (inactive).
`N#CC1=C(N)OC2=C(C(=O)CCC2)C12C(=O)Nc1cc(Br)ccc12` (stereo not given): the fold change was 1.66 (inactive).
As for `C=CCOC1OC(COC(C)=O)C(OC(C)=O)C(OC(C)=O)C1OC(C)=O` (stereo not given), the figure is 3.1 (active).
On to `OCC1(O)OC[C@H](O)[C@@H](O)[C@@H]1O` (stereo not given in full), for which the fold change is 2.95 (active).
As for `CCCCNC(=O)OCCSC(=S)NCCC`, the figure is 2.45 (inactive); as for `CCCCc1ccc(C2C(C#N)=C(N)OC3=C2C(=O)CC(C)(C)C3)s1` (stereo not given), 2.3 (inactive).
As to `CC1=NN(c2ccccc2)C(=O)/C1=C\c1cn(-c2ccccc2)nc1C12CC3CC(CC(C3)C1)C2`, the fold change was -2.06 (inactive).
On to `Cc1nccn1CCC(=O)O`, for which the fold change is 5.01 (active).
Regarding `CCS(=O)(=O)c1ccsc1S(=O)(=O)CC`, the fold change is -1.28 (inactive).
As for `C/C(=N/Nc1ccc([N+](=O)[O-])cc1)c1ccc(/C(CCl)=N/Nc2ccc([N+](=O)[O-])cc2)s1`, the figure is -1.04 (inactive); as for `Brc1csc(-c2cc(Br)cs2)c1`, -1.44 (inactive); as for `Oc1ccc2ccccc2c1CNCCNCc1c(O)ccc2ccccc12`, 3.72 (active).
As for `NNC(=O)c1ccc(COc2ccc3c(c2)CCC3)o1`, the figure is -1.37 (inactive); as for `Nc1nc(-c2ccc(Cl)c(Cl)c2)cs1`, 1.69 (inactive); as for `Cn1c(-c2ccccc2)c(NC(=O)c2ccccc2Cl)c(=O)n1C`, -1.22 (inactive).
On to `Cc1cc(/C=c2\sc3nc4ccccc4n3c2=O)c(C)n1C1CCCC1`, for which the fold change was -1.02 (inactive).
As for `CN1CCC2(CC1)C(C#N)=C(N)Oc1n[nH]c(C(=O)OC(C)(C)C)c12`, the figure is -1.08 (inactive); as for `Cc1c(C(C)C)c(=O)n(-c2ccc(S(=O)(=O)NC3CC3)cc2)n1C`, -2.25 (inactive); as for `O=C(CSc1nc2ccccc2nc1SCC(=O)N1CCCCC1)N1CCCCC1`, -1.94 (inactive).
As for `N#Cc1c(N)nc2c(c1-c1cccnc1)CCCCC2`, the figure is -6.99 (inactive); as for `O=C(O)C1CC(=O)N(CC2CCCO2)C1` (stereo not given), -1.58 (inactive); as for `O=C(CCn1cnnn1)Nc1nc2cc(OC(F)(F)F)ccc2s1`, 1.2 (inactive).
The figure for `O=C(O)CCCc1c[nH]c2ccccc12` is 3.42 (active) and -1.18 (inactive).
